# Measured values taken from the supplement of paper PMC12494721.
# Where a name gives a salt, the structure may show the parent alone.
# Assays:
# Conditions in all cases: incubation time: 27 h, anaerobic, 37 °C;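 for the amine columns active = adjusted P below 0.05 in both replicates with a change the same way and a mean fold change under 0.8 or over 1.25; inactive = the rest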
# [1] = tested on: Clostridium sporogenes DSM 1664; assay: growth (OD595) fold change vs plate DMSO controls (fold change (ratio)); higher = more growth
# Summary of the method: (§1)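 Anaerobic mGAM cultures in 96-well plates were grown for 27 h at 37 °C, and absorbance was then read at 595 nm. After blank and compound background correction with 20 µM compound solutions in water, a calibration factor of 5 gave OD. Growth is the fold change relative to the median of each plate's DMSO controls. Values are means of 2 biological replicates, with fold changes above 1.5 set to NA.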
# Escherichia coli IAI1 [2] = assay: as above
# Summary of the method: as §1
# [3] = tested on: Klebsiella aerogenes DSM 30053; assay: as above
# Summary of the method: as §1
# [4] = tested on: Ruminococcus gnavus DSM 108212; assay: as above
# Summary of the method: as §1
# [5] = tested on: Klebsiella aerogenes DSM 30053; assay: fold change of Histamine concentration vs plate DMSO controls (fold change (ratio)); higher = more amine produced, active = hit call of the paper (significant change in both replicates, either direction)
# Summary of the method: (§2)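 In 80 µL wells, cultures of four gut bacterial strains in mGAM started at OD 0.1 before a 1:1 dilution and grew anaerobically at 37 °C for 27 h. Compounds were added to 20 µM final, except sweeteners at 50 µM final. After extraction of whole cultures with cold acetonitrile/methanol plus 0.1% formic acid and centrifugation, amines were measured by LC–triple-quadrupole MS in dynamic MRM mode against external calibration curves, with within-batch drift correction. Values give fold change over DMSO controls on the same plate, averaged across 2 biological replicates.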
# [6] = tested on: Clostridium sporogenes DSM 1664; assay: fold change of Tryptamine concentration vs plate DMSO controls (fold change (ratio)); higher = more amine produced, active = hit call of the paper (significant change in both replicates, either direction)
# Summary of the method: as §2
# [7] = tested on: Ruminococcus gnavus DSM 108212; assay: as above
# Summary of the method: as §2
# Escherichia coli IAI1 [8] = assay: fold change of Putrescine concentration vs plate DMSO controls (fold change (ratio)); higher = more amine produced, active = hit call of the paper (significant change in both replicates, either direction)
# Summary of the method: as §2
# [9] = tested on: Klebsiella aerogenes DSM 30053; assay: as above
# Summary of the method: as §2
# Escherichia coli IAI1 [10] = assay: fold change of Cadaverine concentration vs plate DMSO controls (fold change (ratio)); higher = more amine produced, active = hit call of the paper (significant change in both replicates, either direction)
# Summary of the method: as §2
# [11] = tested on: Klebsiella aerogenes DSM 30053; assay: as above
# Summary of the method: as §2
# [12] = tested on: Ruminococcus gnavus DSM 108212; assay: fold change of 2-Phenylethylamine concentration vs plate DMSO controls (fold change (ratio)); higher = more amine produced, active = hit call of the paper (significant change in both replicates, either direction)
# Summary of the method: as §2
Structure (SMILES),growth [1],growth (Escherichia coli IAI1 [2]),growth [3],growth [4],fold change of Histamine concentration [5],fold change of Tryptamine concentration [6],fold change of Tryptamine concentration [7],fold change of Putrescine concentration (Escherichia coli IAI1 [8]),fold change of Putrescine concentration [9],fold change of Cadaverine concentration (Escherichia coli IAI1 [10]),fold change of Cadaverine concentration [11],fold change of 2-Phenylethylamine concentration [12]
NC[C@@H]1O[C@H](O[C@H]2[C@@H](O)[C@H](O[C@@H]3[C@@H](O)[C@H](N)C[C@H](N)[C@H]3O[C@H]3O[C@H](CO)[C@@H](O)[C@H](O)[C@H]3N)O[C@@H]2CO)[C@H](N)[C@@H](O)[C@@H]1O [Paromomycin sulfate] (20 µM),1.06,0.996,0.975,0.984,0.994 (inactive),1.03 (inactive),0.999 (inactive),1.01 (inactive),1 (inactive),0.972 (inactive),0.981 (inactive),0.987 (inactive)
CN1C(=O)CC(c2ccccc2)C1=O (stereo not given) [Phensuximide] (20 µM),0.976,1.28,0.996,1.05,1.04 (inactive),1.03 (inactive),1.03 (inactive),1.21 (inactive),1.01 (inactive),1.01 (inactive),0.989 (inactive),1.02 (inactive)
COC(=O)Nc1nc2cc(Sc3ccccc3)ccc2[nH]1 [Fenbendazole] (20 µM),1,1.08,0.98,1.09,1.07 (inactive),0.986 (inactive),1 (inactive),1.05 (inactive),1.03 (inactive),0.967 (inactive),0.991 (inactive),1.02 (inactive)
COc1cc2c(cc1OC)C(=O)C(CC1CCN(Cc3ccccc3)CC1)C2 (stereo not given) [Donepezil hydrochloride] (20 µM),1.2,1.23,1.02,0.917,1.53 (inactive),0.947 (inactive),1.03 (inactive),1.24 (inactive),2.04 (inactive),0.981 (inactive),1.21 (inactive),1.08 (inactive)
O=C(CCCN1CCC(O)(c2ccc(Cl)cc2)CC1)c1ccc(F)cc1 [Haloperidol] (20 µM),0.929,0.6,0.574,0.802,1.06 (inactive),1.05 (inactive),0.96 (inactive),1.03 (inactive),1 (inactive),0.864 (inactive),0.992 (inactive),0.965 (inactive)
O=C(O)COC(=O)Cc1ccccc1Nc1c(Cl)cccc1Cl [Aceclofenac] (20 µM),1.1,1.11,1.14,0.993,0.97 (inactive),0.959 (inactive),0.984 (inactive),1.08 (inactive),1.01 (inactive),0.962 (inactive),1.01 (inactive),1.05 (inactive)
CNCCC(Oc1ccccc1OC)c1ccccc1 (stereo not given) [Nisoxetine hydrochloride] (20 µM),0.994,0.74,0.914,0.975,1.02 (inactive),0.993 (inactive),1.01 (inactive),0.707 (inactive),0.978 (inactive),1.18 (inactive),0.983 (inactive),0.92 (inactive)
CN[C@@H]1CCc2[nH]c3ccc(C(N)=O)cc3c2C1 [Frovatriptan succinate] (20 µM),1.12,0.98,0.991,1.01,1.05 (inactive),0.957 (inactive),0.964 (inactive),1.03 (inactive),1 (inactive),1.03 (inactive),0.984 (inactive),0.945 (inactive)
C=CCN1CCCC1CNC(=O)c1cc2nn[nH]c2cc1OC (stereo not given) [Alizapride hydrochloride] (20 µM),1.09,1.01,1.05,1.09,1 (inactive),0.964 (inactive),1.02 (inactive),0.994 (inactive),0.988 (inactive),0.998 (inactive),0.99 (inactive),1 (inactive)
CC(=O)CCCCn1c(=O)c2c(ncn2C)n(C)c1=O [Pentoxifylline] (20 µM),1.01,0.995,1.06,0.929,1 (inactive),1.03 (inactive),0.965 (inactive),1 (inactive),1.02 (inactive),1.04 (inactive),1.02 (inactive),0.947 (inactive)
COc1ccc(C2C(=O)c3ccccc3C2=O)cc1 [Anisindione] (20 µM),0.917,0.951,0.965,1.04,1.03 (inactive),0.976 (inactive),0.994 (inactive),0.953 (inactive),1 (inactive),0.994 (inactive),0.991 (inactive),0.951 (inactive)
COc1ccc2c(c1)N(C[C@H](C)CN(C)C)c1ccccc1S2 [Methotrimeprazine maleate salt] (20 µM),1.03,1.12,1,1.05,1.01 (inactive),1.07 (inactive),1.02 (inactive),1.19 (inactive),1.01 (inactive),0.995 (inactive),1.02 (inactive),1.11 (inactive)
"CN1CCc2c(c3ccccc3n2Cc2ccccc2)C1 [Mebhydroline 1,5-naphtalenedisulfonate] (20 µM)",0.931,0.967,1.04,0.742,1.01 (inactive),1.05 (inactive),0.911 (inactive),0.987 (inactive),0.991 (inactive),0.982 (inactive),1.01 (inactive),0.898 (inactive)
COc1ccc(C(=O)NCc2ccc(OCCN(C)C)cc2)cc1OC [Itopride] (20 µM),1.15,1.1,1.08,1.2,0.925 (inactive),1.05 (inactive),1.04 (inactive),1.09 (inactive),0.98 (inactive),0.942 (inactive),1.06 (inactive),1.04 (inactive)
CCCOc1cc(N)ccc1C(=O)OCCN(CC)CC [Propoxycaine hydrochloride] (20 µM),0.975,1.01,1,1.35,0.991 (inactive),1.02 (inactive),1.05 (inactive),0.956 (inactive),0.986 (inactive),0.967 (inactive),1.01 (inactive),1.09 (inactive)
CC(=O)[C@@]1(O)CC[C@H]2[C@@H]3C[C@H](C)C4=CC(=O)C=C[C@]4(C)[C@@]3(F)[C@@H](O)C[C@@]21C [Fluorometholone] (20 µM),1.02,0.986,1.01,1.14,1.05 (inactive),1.05 (inactive),1.08 (inactive),0.992 (inactive),0.968 (inactive),0.957 (inactive),0.983 (inactive),1.14 (inactive)
CC=CC(=O)N(CC)c1ccccc1C [Crotamiton] (20 µM),0.871,1.05,1.01,1.07,1.06 (inactive),1.01 (inactive),1.07 (inactive),1.02 (inactive),1.01 (inactive),0.967 (inactive),1.01 (inactive),1.12 (inactive)
CCOc1cc(N)c(Cl)cc1C(=O)NCC1CN(Cc2ccc(F)cc2)CCO1 (stereo not given) [Mosapride] (20 µM),1.14,0.963,0.978,1.08,1.05 (inactive),1.03 (inactive),0.938 (inactive),0.985 (inactive),1.02 (inactive),0.998 (inactive),0.992 (inactive),0.936 (inactive)
C[C@@]12CC[C@@H]3[C@@](CC[C@H]4[C@@]3(C)CCC[C@@]4(C)C(=O)O)(CC1=O)C2 [Iso-Steviol] (50 µM),1.08,0.954,1.03,1.09,1.02 (inactive),0.905 (inactive),1 (inactive),0.992 (inactive),1.02 (inactive),0.963 (inactive),1.02 (inactive),0.996 (inactive)
CCOc1ccc2nc3cc(N)ccc3c(N)c2c1 [Ethacridine lactate] (20 µM),0.937,0.981,0.974,0.954,0.985 (inactive),1.07 (inactive),0.856 (inactive),1.14 (inactive),1.01 (inactive),1.12 (inactive),0.993 (inactive),0.837 (inactive)
Cc1ccc(C)c(OCCCC(C)(C)C(=O)O)c1 [Gemfibrozil] (20 µM),1.11,1.01,1.07,0.931,1.02 (inactive),1.01 (inactive),1.05 (inactive),0.995 (inactive),1.02 (inactive),0.968 (inactive),0.994 (inactive),1.03 (inactive)
Cc1cc(O)c(C(=O)N[C@@H](C(=O)N[C@@H]2C(=O)N3C(C(=O)O)=C(CSc4nnnn4C)CS[C@H]23)c2ccc(O)cc2)cn1 [Cefpiramide] (20 µM),0,0.0131,0.61,0,0.829 (inactive),0.0275 (active),0.0434 (active),0.516 (inactive),0.981 (inactive),1.92 (active),1.08 (inactive),0.0464 (active)
COc1cc(N)c(Cl)cc1C(=O)NC1CCN(CCCOc2ccc(F)cc2)CC1OC (stereo not given) [Cisapride] (20 µM),0.913,0.988,0.969,0.705,0.959 (inactive),0.972 (inactive),0.922 (inactive),1 (inactive),0.983 (inactive),1.02 (inactive),0.993 (inactive),0.929 (inactive)
NCCc1c[nH]cn1 [Histamine dihydrochloride] (20 µM),0.927,1.16,1.01,0.893,1.05 (inactive),1.05 (inactive),1.06 (inactive),1.16 (inactive),1.02 (inactive),0.952 (inactive),0.992 (inactive),1.05 (inactive)
CC(=O)OC(C)OC(=O)C(C)c1ccc(-c2ccccc2)c(F)c1 (stereo not given) [Flurbiprofen axetil] (20 µM),1.11,1.03,0.976,0.996,1.01 (inactive),1.04 (inactive),1.07 (inactive),1.04 (inactive),1 (inactive),1.07 (inactive),0.987 (inactive),1.04 (inactive)
